Holding throughout (assay): DAPPL (digital affinity profiling via proximity ligation, sequencing); 10 mM Tris-HCl pH 7.5, 50 mM NaCl, 1 mM DTT, 4% glycerol, room temperature, 30 min; GST-TFs on glutathione beads, 16-mer random dsDNA library, 0.1% formaldehyde crosslink after washing; high values mean tight binding
The target in one experiment is T1, FEV (Homo sapiens, UniProt Q99581 1-238).
T1 sequence: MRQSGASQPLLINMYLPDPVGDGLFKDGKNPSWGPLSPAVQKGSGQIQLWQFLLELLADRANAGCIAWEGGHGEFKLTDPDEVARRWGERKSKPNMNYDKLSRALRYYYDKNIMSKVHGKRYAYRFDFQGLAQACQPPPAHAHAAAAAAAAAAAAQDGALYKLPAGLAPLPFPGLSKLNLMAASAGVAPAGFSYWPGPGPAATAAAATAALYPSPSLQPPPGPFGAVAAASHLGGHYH
The conditions noted are these: protein: recombinant; tags: N-terminal GST; dsDNA, one strand shown. The procedure, abridged:
(§1)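 Pools of DNA-barcoded human transcription factors, expressed in yeast as GST fusions on glutathione beads and combined with a tag-only sample, were incubated with 200 nmole of a 16-mer random double-stranded DNA library. Incubation took 30 min at room temperature in Tris/NaCl/DTT/glycerol buffer and was followed by washing, 0.1% formaldehyde crosslinking, proximity ligation (BsaI/T4 ligase, 1 h, 37 °C), PCR amplification and sequencing on an Illumina NextSeq500. Binding signal is the ratio of a hexamer's read frequency for a factor to its frequency for the tag-only sample.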

A further experiment addresses ETV5 (Homo sapiens, UniProt P41161 1-510). The settings on record: protein: recombinant; tags: N-terminal GST; dsDNA, one strand shown. The gist of the method:
as §1

The target of a further experiment is HSF1 (Homo sapiens, UniProt Q00613 1-529). The conditions noted are these: protein: recombinant; tags: N-terminal GST; chain copies: 3; dsDNA, one strand shown. The procedure, abridged: as §1
Chain of HSF1 (Q00613 whole entry): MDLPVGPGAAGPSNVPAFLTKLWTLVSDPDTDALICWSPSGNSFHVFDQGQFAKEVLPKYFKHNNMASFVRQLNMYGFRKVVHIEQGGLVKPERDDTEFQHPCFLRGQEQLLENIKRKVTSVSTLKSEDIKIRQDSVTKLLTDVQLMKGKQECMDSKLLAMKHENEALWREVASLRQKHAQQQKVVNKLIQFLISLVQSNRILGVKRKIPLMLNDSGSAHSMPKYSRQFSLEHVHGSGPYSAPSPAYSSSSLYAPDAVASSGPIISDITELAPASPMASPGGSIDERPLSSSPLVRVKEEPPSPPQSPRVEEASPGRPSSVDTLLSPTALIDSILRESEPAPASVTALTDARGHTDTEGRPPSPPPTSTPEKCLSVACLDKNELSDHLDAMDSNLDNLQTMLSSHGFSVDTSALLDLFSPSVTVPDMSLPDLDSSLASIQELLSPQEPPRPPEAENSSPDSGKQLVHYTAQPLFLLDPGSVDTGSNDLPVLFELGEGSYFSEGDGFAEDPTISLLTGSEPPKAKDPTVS
Another experiment addresses T2, SPIC (Homo sapiens, UniProt Q8N5J4 1-248).
T2 sequence: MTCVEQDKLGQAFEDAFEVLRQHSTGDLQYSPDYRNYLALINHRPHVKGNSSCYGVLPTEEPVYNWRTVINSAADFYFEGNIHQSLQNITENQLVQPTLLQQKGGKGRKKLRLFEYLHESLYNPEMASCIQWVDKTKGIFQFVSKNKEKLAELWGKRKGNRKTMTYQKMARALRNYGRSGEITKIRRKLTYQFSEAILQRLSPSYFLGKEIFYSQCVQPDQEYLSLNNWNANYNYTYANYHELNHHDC
The conditions noted are these: protein: recombinant; tags: N-terminal GST; dsDNA, one strand shown. The procedure, abridged:
as §1

For another experiment, the target named is ELF4 (Homo sapiens, UniProt Q99607 1-663). The settings on record: protein: recombinant; tags: N-terminal GST; dsDNA, one strand shown. The procedure, abridged: as §1
Chain of ELF4 (Q99607 whole entry): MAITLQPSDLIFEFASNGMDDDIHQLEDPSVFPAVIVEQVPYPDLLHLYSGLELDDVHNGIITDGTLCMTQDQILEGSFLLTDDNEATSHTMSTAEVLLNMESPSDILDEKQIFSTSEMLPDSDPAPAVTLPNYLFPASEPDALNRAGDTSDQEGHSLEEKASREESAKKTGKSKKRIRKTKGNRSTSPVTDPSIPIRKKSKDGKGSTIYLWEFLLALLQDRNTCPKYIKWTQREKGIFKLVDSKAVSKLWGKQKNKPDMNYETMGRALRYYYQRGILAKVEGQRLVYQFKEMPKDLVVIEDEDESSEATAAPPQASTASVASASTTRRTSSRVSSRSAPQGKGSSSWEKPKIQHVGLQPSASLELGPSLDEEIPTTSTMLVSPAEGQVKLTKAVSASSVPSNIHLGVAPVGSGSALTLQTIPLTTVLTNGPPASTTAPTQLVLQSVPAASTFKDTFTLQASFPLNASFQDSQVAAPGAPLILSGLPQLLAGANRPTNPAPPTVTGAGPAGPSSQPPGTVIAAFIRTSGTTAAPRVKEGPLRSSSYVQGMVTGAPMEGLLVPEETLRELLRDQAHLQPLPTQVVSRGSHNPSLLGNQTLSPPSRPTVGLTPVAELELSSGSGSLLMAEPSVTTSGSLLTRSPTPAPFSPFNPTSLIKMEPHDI
The next experiment concerns the target T3, ELK4 (Homo sapiens, UniProt P28324-2 1-405).
T3 sequence: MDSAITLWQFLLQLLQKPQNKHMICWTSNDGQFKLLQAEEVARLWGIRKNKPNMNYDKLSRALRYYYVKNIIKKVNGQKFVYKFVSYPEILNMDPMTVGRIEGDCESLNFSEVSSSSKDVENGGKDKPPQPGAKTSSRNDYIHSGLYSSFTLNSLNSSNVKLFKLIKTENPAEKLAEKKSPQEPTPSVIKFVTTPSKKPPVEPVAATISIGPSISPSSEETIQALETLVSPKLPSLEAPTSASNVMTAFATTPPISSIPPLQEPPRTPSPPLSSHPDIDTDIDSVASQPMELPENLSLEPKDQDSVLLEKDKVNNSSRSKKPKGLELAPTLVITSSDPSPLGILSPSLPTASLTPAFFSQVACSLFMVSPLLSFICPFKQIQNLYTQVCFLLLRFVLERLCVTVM
The conditions noted are these: protein: recombinant; tags: N-terminal GST; dsDNA, one strand shown. The gist of the method: as §1

For the next experiment, the target named is T4, ETV2 (Homo sapiens, UniProt O00321 1-342).
T4 sequence: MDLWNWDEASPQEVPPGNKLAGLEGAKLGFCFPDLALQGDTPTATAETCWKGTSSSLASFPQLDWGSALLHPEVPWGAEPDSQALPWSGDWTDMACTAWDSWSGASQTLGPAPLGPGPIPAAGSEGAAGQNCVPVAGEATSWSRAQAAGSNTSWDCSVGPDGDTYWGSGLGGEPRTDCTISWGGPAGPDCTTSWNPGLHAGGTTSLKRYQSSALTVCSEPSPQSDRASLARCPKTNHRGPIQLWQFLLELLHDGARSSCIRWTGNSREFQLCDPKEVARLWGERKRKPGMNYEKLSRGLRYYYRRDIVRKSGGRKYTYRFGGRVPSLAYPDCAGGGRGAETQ
The conditions noted are these: protein: recombinant; tags: N-terminal GST; dsDNA, one strand shown. The gist of the method:
as §1

A further experiment addresses T5, ELF3 (Homo sapiens, UniProt P78545 1-371).
T5 sequence: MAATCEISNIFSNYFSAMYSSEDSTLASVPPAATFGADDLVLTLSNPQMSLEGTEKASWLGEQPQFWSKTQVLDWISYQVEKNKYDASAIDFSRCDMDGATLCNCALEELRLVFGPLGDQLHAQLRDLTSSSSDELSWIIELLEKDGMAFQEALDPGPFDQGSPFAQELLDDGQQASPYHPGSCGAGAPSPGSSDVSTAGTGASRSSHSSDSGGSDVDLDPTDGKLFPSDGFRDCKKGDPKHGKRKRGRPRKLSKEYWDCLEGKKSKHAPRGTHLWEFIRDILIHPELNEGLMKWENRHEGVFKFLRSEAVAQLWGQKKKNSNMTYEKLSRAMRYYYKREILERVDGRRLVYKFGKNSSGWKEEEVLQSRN
The settings on record: protein: recombinant; tags: N-terminal GST; dsDNA, one strand shown. The procedure, abridged: as §1

The target in the next experiment is CRX (Homo sapiens, UniProt O43186 1-299). The conditions noted are these: protein: recombinant; tags: N-terminal GST; dsDNA, one strand shown. The gist of the method: as §1
Chain of CRX (O43186 whole entry): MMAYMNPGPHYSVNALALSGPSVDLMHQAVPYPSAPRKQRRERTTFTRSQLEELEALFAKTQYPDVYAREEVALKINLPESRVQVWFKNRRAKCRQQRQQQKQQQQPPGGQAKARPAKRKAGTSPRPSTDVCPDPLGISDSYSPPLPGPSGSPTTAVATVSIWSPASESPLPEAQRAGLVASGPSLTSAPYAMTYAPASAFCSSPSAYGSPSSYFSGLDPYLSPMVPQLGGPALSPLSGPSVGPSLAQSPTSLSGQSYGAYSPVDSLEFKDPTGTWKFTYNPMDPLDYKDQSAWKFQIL
The next experiment has as its target ETV1 (Homo sapiens, UniProt P50549 1-477). The conditions noted are these: protein: recombinant; tags: N-terminal GST; dsDNA, one strand shown. The gist of the method: as §1
A further experiment concerns the target T6, ERF (Homo sapiens, UniProt P50548 1-548).
T6 sequence: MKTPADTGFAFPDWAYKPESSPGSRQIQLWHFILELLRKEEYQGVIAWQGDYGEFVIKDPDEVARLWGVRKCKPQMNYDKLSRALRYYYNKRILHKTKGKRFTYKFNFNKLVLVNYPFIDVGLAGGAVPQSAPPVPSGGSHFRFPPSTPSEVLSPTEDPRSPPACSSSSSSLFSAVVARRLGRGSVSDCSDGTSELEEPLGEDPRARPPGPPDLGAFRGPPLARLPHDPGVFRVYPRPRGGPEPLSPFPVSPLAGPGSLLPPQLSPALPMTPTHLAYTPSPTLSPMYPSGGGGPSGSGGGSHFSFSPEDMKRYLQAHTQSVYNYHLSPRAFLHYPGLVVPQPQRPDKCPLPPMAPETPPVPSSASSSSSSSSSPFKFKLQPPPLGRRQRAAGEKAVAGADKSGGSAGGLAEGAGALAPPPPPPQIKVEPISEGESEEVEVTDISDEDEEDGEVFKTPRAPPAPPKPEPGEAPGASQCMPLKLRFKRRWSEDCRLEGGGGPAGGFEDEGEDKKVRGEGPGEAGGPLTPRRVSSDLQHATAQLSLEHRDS
The settings on record: protein: recombinant; tags: N-terminal GST; dsDNA, one strand shown. The gist of the method:
as §1

Another experiment has as its target T7, ETV3L (Homo sapiens, UniProt Q6ZN32 1-361).
T7 sequence: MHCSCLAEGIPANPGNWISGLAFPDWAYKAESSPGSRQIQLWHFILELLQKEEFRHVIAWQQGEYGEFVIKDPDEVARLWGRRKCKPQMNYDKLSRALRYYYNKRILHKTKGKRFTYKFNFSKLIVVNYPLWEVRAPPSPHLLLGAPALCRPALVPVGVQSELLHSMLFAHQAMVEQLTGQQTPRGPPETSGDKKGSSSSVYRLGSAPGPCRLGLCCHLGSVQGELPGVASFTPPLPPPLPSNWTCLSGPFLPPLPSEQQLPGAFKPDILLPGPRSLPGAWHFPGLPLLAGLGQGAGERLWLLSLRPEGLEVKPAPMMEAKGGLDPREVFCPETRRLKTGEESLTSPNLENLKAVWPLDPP
The settings on record: protein: recombinant; tags: N-terminal GST; dsDNA, one strand shown. The procedure, abridged: as §1

The target of the next experiment is T8, ETS2 (Homo sapiens, UniProt P15036 1-469).
T8 sequence: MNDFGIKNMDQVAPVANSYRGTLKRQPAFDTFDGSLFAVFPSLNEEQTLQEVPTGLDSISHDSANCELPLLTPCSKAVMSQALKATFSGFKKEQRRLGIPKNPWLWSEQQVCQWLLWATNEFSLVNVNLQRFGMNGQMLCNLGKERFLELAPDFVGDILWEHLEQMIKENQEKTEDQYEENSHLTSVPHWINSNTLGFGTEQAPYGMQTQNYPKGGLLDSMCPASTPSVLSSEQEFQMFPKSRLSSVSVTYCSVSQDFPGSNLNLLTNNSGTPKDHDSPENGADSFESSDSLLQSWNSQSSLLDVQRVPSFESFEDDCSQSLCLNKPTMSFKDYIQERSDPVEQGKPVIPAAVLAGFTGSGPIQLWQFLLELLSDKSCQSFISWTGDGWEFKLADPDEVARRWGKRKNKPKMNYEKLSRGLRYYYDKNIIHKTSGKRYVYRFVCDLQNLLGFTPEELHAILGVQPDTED
The settings on record: protein: recombinant; tags: N-terminal GST; dsDNA, one strand shown. The gist of the method:
as §1

For a further experiment, the target named is T9, SPDEF (Homo sapiens, UniProt O95238 1-335).
T9 sequence: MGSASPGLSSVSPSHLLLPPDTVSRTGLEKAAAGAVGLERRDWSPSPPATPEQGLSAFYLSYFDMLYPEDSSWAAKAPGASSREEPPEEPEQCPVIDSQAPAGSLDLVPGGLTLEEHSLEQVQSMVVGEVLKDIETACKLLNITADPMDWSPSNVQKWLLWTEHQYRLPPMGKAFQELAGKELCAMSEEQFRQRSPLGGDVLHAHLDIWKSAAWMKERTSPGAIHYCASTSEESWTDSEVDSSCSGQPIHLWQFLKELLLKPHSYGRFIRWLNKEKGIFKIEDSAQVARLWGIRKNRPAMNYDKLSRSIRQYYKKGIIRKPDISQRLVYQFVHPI
The conditions noted are these: protein: recombinant; tags: N-terminal GST; dsDNA, one strand shown. The gist of the method: as §1

The target in the next experiment is T10, ETV7 (Homo sapiens, UniProt Q9Y603 1-341).
T10 sequence: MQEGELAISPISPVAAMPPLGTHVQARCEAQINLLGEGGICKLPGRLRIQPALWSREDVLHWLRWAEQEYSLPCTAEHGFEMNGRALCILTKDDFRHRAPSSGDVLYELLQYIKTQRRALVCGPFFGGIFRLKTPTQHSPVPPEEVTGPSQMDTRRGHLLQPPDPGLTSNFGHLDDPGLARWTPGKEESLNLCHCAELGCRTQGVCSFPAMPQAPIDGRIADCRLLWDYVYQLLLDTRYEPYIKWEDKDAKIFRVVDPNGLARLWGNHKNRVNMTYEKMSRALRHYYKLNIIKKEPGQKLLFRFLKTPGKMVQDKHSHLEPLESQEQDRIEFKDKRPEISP
The settings on record: protein: recombinant; tags: N-terminal GST; dsDNA, one strand shown. The gist of the method:
as §1

A further experiment concerns the target T11, ELF5 (Homo sapiens, UniProt Q9UKW6-2 1-255).
T11 sequence: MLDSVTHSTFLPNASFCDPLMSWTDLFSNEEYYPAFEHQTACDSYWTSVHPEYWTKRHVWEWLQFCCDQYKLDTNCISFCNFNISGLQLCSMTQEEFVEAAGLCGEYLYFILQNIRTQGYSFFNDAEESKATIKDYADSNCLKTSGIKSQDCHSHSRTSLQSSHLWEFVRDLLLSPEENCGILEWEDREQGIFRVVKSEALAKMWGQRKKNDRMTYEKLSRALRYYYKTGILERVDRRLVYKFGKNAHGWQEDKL
The settings on record: protein: recombinant; tags: N-terminal GST; dsDNA, one strand shown. The procedure, abridged:
as §1

For a further experiment, the target named is T12, ETV3 (Homo sapiens, UniProt P41162-2 1-143).
T12 sequence: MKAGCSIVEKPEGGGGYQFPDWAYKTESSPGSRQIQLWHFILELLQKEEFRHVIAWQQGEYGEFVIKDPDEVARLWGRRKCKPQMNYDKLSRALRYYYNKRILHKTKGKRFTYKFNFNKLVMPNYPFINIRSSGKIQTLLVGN
The settings on record: protein: recombinant; tags: N-terminal GST; dsDNA, one strand shown. The procedure, abridged:
as §1

Another experiment deals with ETV6 (Homo sapiens, UniProt P41212 1-452). The conditions noted are these: protein: recombinant; tags: N-terminal GST; dsDNA, one strand shown. The procedure, abridged:
as §1

Chain of ETV6 (P41212 whole entry): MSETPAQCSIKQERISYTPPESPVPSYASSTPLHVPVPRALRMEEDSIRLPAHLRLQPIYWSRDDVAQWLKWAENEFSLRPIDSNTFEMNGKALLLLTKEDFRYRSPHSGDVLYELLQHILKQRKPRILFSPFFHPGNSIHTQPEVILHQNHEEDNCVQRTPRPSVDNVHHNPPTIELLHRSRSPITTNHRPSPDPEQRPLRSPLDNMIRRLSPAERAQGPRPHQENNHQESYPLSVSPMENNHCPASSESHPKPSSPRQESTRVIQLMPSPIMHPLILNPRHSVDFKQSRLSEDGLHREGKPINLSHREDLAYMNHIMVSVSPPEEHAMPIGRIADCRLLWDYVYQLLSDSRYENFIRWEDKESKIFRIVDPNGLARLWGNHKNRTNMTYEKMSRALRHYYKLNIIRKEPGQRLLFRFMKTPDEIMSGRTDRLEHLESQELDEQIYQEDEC
Chain of ETV5 (P41161 whole entry): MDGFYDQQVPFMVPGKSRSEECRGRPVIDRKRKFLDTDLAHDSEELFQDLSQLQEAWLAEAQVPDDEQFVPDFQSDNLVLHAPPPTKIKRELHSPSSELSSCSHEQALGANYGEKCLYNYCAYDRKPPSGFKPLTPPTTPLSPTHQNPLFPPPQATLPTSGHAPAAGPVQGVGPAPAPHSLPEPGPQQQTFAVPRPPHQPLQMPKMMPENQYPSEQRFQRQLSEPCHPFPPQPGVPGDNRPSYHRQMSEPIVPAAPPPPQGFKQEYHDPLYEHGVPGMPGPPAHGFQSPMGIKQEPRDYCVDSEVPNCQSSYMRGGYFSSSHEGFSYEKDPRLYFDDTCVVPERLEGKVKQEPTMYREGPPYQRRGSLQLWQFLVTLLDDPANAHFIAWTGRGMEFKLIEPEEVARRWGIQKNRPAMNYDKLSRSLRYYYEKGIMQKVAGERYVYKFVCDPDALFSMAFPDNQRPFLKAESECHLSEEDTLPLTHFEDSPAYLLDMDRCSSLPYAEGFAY
Chain of ETV1 (P50549 whole entry): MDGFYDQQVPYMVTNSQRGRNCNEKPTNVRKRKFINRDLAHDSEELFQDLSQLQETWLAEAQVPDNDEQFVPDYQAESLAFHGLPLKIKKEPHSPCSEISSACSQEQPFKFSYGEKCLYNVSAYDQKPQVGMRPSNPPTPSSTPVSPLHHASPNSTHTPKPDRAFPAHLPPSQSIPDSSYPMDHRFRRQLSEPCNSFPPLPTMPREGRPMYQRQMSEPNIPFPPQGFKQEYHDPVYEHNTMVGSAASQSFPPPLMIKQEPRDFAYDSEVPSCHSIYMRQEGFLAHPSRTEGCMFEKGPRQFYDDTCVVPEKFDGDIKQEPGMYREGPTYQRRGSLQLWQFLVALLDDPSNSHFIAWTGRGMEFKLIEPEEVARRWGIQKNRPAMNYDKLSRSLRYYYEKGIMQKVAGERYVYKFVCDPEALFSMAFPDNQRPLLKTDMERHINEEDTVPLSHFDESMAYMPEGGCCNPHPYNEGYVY

Take TATCTC: the binding signal is 1.27 fold enrichment (6-mer frequency, TF over GST control) with FEV; 1.2 fold enrichment (6-mer frequency, TF over GST control) with ETV5; 1.45 fold enrichment (6-mer frequency, TF over GST control) with HSF1; 1.21 fold enrichment (6-mer frequency, TF over GST control) with SPIC; 1.21 fold enrichment (6-mer frequency, TF over GST control) in the experiment with ELF4; 1.27 fold enrichment (6-mer frequency, TF over GST control) in the experiment with ELK4. Also, the binding signal is 1.18 fold enrichment (6-mer frequency, TF over GST control) with ETV2; 1.16 fold enrichment (6-mer frequency, TF over GST control) with ELF3; 1.76 fold enrichment (6-mer frequency, TF over GST control) with CRX; 1.3 fold enrichment (6-mer frequency, TF over GST control) with ETV1; 1.3 fold enrichment (6-mer frequency, TF over GST control) in the experiment with ERF; 1.3 fold enrichment (6-mer frequency, TF over GST control) with ETV3L. Besides, the binding signal with ETS2 is 1.27 fold enrichment (6-mer frequency, TF over GST control); in the experiment with SPDEF it was 1.22 fold enrichment (6-mer frequency, TF over GST control); with ETV7, 1.21 fold enrichment (6-mer frequency, TF over GST control); with ELF5, 1.23 fold enrichment (6-mer frequency, TF over GST control); with ETV3, 1.13 fold enrichment (6-mer frequency, TF over GST control); with ETV6, 1.21 fold enrichment (6-mer frequency, TF over GST control).

The record behind these values is article PMC7862700, “An all-to-all approach to the identification of sequence-specific readers for epigenetic DNA modifications on cytosine”.
